Data published in PubChem BioAssay (Tox21).
Several values for one entry are separate records, joined by “and”; a condition that tells them apart may be missing. Identical values can stand only once. Inconclusive results are not listed. Where a call stands in place of a potency, no number is given. Some compounds were tested as several samples or in several runs, with calls that do not always agree. Activity calls are given as the source filed them. Calls come from the whole dose curve; as a rule, active = well fitted cell-killing curve with a large enough effect in the repeat runs; inconclusive = weak or mixed curves, or effect the other way; inactive = flat fitted curve, though single readings scatter.

Test: qHTS RealTime-Glo MT Cell Viability Assay in HepG2 cells - 40 hour (AID 1224870); note: nearly all actives have a fitted effect of over 50% in size
Conditions: RealTime-Glo luminescence; series mostly up to 76.8 µM; activity change, negative = cytotoxic: at the top concentration
Excerpt: National Center for Advancing Translational Sciences [NCATS]
NIH Chemical Genomics Center [NCGC]
U.S. Environmental Protection Agency [EPA]
National Institutes of Environmental Health Sciences [NIEHS]
National Toxicology Program [NTP]
U.S. Food and Drug Administration [FDA]
Measure of cell viability is critical in the cell-base assay. Analysis of cell viability is necessary for the characterization of cell responses to cytotoxic drugs and environmental stress. A RealTime-Glo MT Cell Viability Assay to monitor cell viability in real time of continues cell culture during 40 hours of compound treatment was used to screen Tox21 10K library compounds in HepG2 cells. The RealTime-Glo MT Cell Viability Assay is a nonlytic, homogeneous, bioluminescent method to measure cell viability in real time using a simple, plate-based method. The assay involves adding NanoLuc luciferase and a cell-permeant prosubstrate to cells in culture. Viable cells reduce the proprietary prosubstrate to generate a substrate for NanoLuc luciferase. This substrate diffuses from cells into the surrounding culture medium, where it is rapidly used by the NanoLuc Enzyme to produce a luminescent signal. The signal correlates with the number of viable cells, making the assay well suited for cytotoxicity studies.
Tox21 Assay Protocol Summary:
The mixture of HepG2 cell suspension and reagents were dispensed at 600cells/6 ul/well in 1536-well tissue culture treated black solid bottom plates using a Multidrop dispenser. After the assay plates were incubated at a 37 C/5% CO2 incubator for 5 hours, 23 nL of compounds dissolved in DMSO, positive and negative controls was transferred to the assay plate by a pintool work station. The plates were incubated at 37 C for 40 hours. The luminescence intensity were measured at 0h, 8h, 16h, 24h, 32h and 40h time points using ViewLux plate reader during compound treatment.
Potency is the fitted concentration of half-maximal effect.

Row | Compound | Potency | activity change, negative = cytotoxic
1 | O=[N+]([O-])c1ccc(Nc2ccccc2)cc1 | inactive | –
2 | Cl | inactive | –
3 | O=NN(c1ccccc1)c1ccccc1 | inactive | –
4 | CCC1(c2ccc(N)cc2)CCC(=O)NC1=O (stereo not given) | inactive | –
5 | [CH3][Sn]([Cl])([Cl])[Cl] | inactive | –
6 | O=C(O)CF | inactive | –
7 | CNC(=O)Oc1cccc2c1OC(C)(C)C2 | inactive | –
8 | CCC/C=N/O | inactive | –
9 | C[N+](C)(C)C | inactive | –
10 | Cc1ccc([N+](=O)[O-])cc1 | inactive | –
11 | CCOP(=S)(OCC)OP(=S)(OCC)OCC | inactive | –
12 | CCNc1nc(Cl)nc(NC(C)(C)C#N)n1 | inactive | –
13 | CCNCC | inactive | –
14 | OCCOCCO | inactive | –
15 | CC(C)(c1ccccc1)c1ccc(O)c(C(C)(C)c2ccccc2)c1 | 49 µM (active) | –
16 | O=C1Nc2ccc(Cl)cc2C(c2ccccc2)=NC1O (stereo not given) | inactive | –
17 | CCCCCCCC[N+](C)(CCCCCCCC)CCCCCCCC | 9.75 µM (active) and 15.5 µM (active) and 8.71 µM (active) | –
18 | O=C1CCCO1 | inactive | –
19 | CCOP(=O)(O)OCC (tested in a mixture with another compound) | inactive and 43.3 µM (active) | –
20 | Cc1cc(Cl)ccc1N=CN(C)C | – | -2.27% (inactive)

Row | Compound | Potency | activity change, negative = cytotoxic
21 | Nc1ccc2ccccc2c1 | inactive | –
22 | CSc1nc(NC(C)C)nc(NC(C)C)n1 | inactive | –
23 | CC(C)(c1ccccc1)c1ccc(O)cc1 | – | -3.4% (inactive)
24 | O=NN1CCOCC1 | inactive | –
25 | CC(C)Nc1nc(Cl)nc(NC(C)C)n1 | inactive | –
26 | c1ccc2c(c1)Nc1ccccc1S2 | inactive | –
27 | COP(=O)(NC(C)=O)SC (stereo not given) | inactive | –
28 | ClC(Cl)=C(Cl)C(Cl)=C(Cl)Cl | inactive | –
29 | O=P(OCCCl)(OCCCl)OCCCl | inactive | –
30 | CCC(=O)Nc1ccc(Cl)c(Cl)c1 | inactive | –
31 | CCC[CH2][Sn]([Cl])([CH2]CCC)[CH2]CCC | 979 nM (active) and 347 nM (active) | –
32 | CC(C)(c1ccc(OCC2CO2)cc1)c1ccc(OCC2CO2)cc1 (stereo not given) | inactive | –
33 | CN(C)P(=O)(N(C)C)N(C)C | inactive | –
34 | C[N+](C)(C)CC(=O)O | inactive | –
35 | Clc1cccc(C(Cl)(Cl)Cl)n1 | inactive | –
36 | CCOP(=S)(OCC)SCn1c(=O)oc2cc(Cl)ccc21 | inactive | –
37 | CCCCOCCOC(C)=O | inactive | –
38 | Nc1ccc([N+](=O)[O-])cc1N | inactive | –
39 | N#CC(c1ccccc1)c1ccccc1 | inactive | –
40 | Brc1ccc(Br)cc1 | inactive | –
